Most compounds without a hit are left out; they make up all but 3.4% or so of the library.
H9c2 protect: protects H9c2 cardiomyocytes from peroxide injury; H2O2 injury protection, ATPLite, 2 h; protection from H2O2 cell death, % at 20 µM; 360,000 tested, 0.63% active; AID 588492;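 active = compounds giving at least 50% protection of heart cells from peroxide-induced death in the single-dose screen, raw or plate-pattern-corrected value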
Gli-Sufu block: antagonists of Gli-Sufu signaling; inhibition, % at 5 µM; Sufu-KO-LIGHT fibroblasts, Gli luciferase reporter luminescence; AID 588413; 340,000 tested, 0.74% active;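 active = inhibition above about 55%, limit read from the data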
GAA850 FXN act: activators of GAA850 frataxin (FXN) promoter; HEK293 lucGAA850 FXN promoter luciferase reporter, 24 h; percent of 10 µM SAHA response; AID 540364; 360,000 tested, 0.56% active; activation, % at 6 µM;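 active = activation above the average of all compounds screened plus 3 SD, cutoff fixed separately per campaign, cut at about 7.5% in these data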
GalR3 antag: human GalR3 antagonism | O60755 | HEK293 GalR3-CNG cAMP membrane potential fluorescence; galR3 body fused to GalR1 C-terminus | inhibition, % at 3 µM | 360,000 tested, 0.44% active;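 active = inhibition above the screen-wide average plus 3 SD, cut at about 13% in these data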;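 also: forskolin and galanin both at EC90 stimulate the cells; cAMP rise reported by CNG channel membrane potential dye signal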
COUP-TFII inh: NR2F2 (human) inhibition, primary screen | HEK293T NGFI-A luciferase reporter, luminescence | inhibition, % at 8.6 µM | 370,000 tested, 0.7% active;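 active = inhibition above a per-plate cutoff, mean inhibition of test wells between control levels plus 3 SD, cut at about 38% in these data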;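 also: cells cotransfected with COUP-TFII expression vector driving the NGFI-A reporter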
Target sequence (P24468 whole entry, looked up): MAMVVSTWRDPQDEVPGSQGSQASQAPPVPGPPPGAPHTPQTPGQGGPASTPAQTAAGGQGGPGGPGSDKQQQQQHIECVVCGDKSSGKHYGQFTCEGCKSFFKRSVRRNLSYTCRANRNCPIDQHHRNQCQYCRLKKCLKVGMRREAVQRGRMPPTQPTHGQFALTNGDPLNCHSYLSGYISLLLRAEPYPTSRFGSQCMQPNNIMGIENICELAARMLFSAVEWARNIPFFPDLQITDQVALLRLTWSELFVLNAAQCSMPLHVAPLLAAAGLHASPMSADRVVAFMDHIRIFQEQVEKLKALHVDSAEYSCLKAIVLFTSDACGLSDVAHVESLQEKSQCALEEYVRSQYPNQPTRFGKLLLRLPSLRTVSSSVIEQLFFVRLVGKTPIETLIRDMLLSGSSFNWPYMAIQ
SMARCA2 activ: increases SMARCA2 function in MMTV reporter cells. MG213 cells, MMTV-luciferase reporter, dexamethasone, overnight. activation, % at 9.1 µM. 370,000 tested, 1% active; in the data active = activation above about 7.8%
A number is an active result; – = inactive; · = not tested or not shown.

SMILES	H9c2 protect	Gli-Sufu block	GAA850 FXN act	GalR3 antag	COUP-TFII inh	SMARCA2 activ
COC(=O)c1cc(C(=O)OCC(=O)N2c3ccccc3NC(=O)C2(C)C)cc([N+](=O)[O-])c1	58	–	–	·	·	·
Cc1nc(SCC(=O)O)c2oc3ccccc3c2n1	–	–	–	–	–	–
COc1ccccc1C(=O)NNC1=C(C(=O)C(F)(F)F)CCC1	66.8	–	–	–	–	–
O=C(CC(=O)Nc1ccccn1)Nc1ccccn1	–	–	–	–	–	–
CCn1c2ccccc2c2nc3ccccc3nc21	–	–	9.3	·	·	·
CC(NNC(=S)N1CCN(c2ccccn2)CC1)c1nccc2ccccc12 (stereo not drawn)	–	93	–	–	–	–
CC(=NNC(=S)N1CC2CCC(CC2)C1)c1ccncn1	–	85.4	–	–	–	–
COc1cccc(C(=O)Nc2c(C(N)=O)oc3ccccc23)c1	111.2	–	–	–	–	–
O=C(NCCc1c[nH]c2ccccc12)C(=O)NCC(c1ccco1)N1CCN(c2ccccc2F)CC1 (stereo not drawn)	63	–	–	·	·	·
CCOc1ccc(OCCN2C(=O)c3ccccc3C2=O)cc1	–	–	–	–	–	–
Cc1c(C(=O)Nc2ccc(-c3nnc4n3CCCCC4)cc2)oc2c1ccc1ccccc12	52	–	–	–	–	–
COc1ccc(C2CC(c3ccc(C)cc3)=NN2C(=O)CCC(=O)O)cc1OC (stereo not drawn)	–	·	–	–	–	–
COc1ccc(NC(=O)CCC(=O)c2cc(C)sc2C)cc1	–	–	–	–	–	–
CC1(C(=O)NS(=O)(=O)c2ccccc2Cl)CCN1C(=O)C1(c2ccccc2)CC1 (stereo not drawn)	–	·	–	–	–	–
CCOC(=O)N1CCC(=NNC(=O)c2ccccc2F)CC1	–	–	–	–	–	11.1
COC(=O)[C@]12C[C@H](CC(=O)NCc3cccs3)C(=O)N(Cc3ccco3)C1=C[C@H](C1CCCC1)O[C@@H]2C	·	·	·	·	–	–
CC(=O)c1sc(NC(=O)C2(F)C(F)(F)C(F)(F)C(F)(F)C(F)(F)C2(F)F)nc1C	–	75	–	–	–	–
CCOC(=O)N1CCN(S(=O)(=O)c2ccc(C(=O)NNc3nc4c(C)cccc4s3)cc2)CC1	50	–	–	·	–	–
Brc1ccc2[nH]c3c(N4CCc5ccccc5C4)ncnc3c2c1	·	72	·	·	·	·
Cc1onc(-c2ccccc2)c1C(=O)NC(=S)NNC(=O)c1ccccc1O	60	–	–	–	–	–
CC(=O)Oc1ccc2c(=O)c(Oc3ccccc3)c(C)oc2c1OC(C)=O	65	–	–	–	–	–
Cc1ccc(N/C(N)=N/c2nc3c(c(=O)[nH]2)CCCC3)c(C)c1	–	–	–	–	–	–
CN1CCCC1CCNc1ccc2oc3ccccc3c(=O)c2c1 (stereo not drawn)	·	–	·	–	–	–
COc1ccc(NC(=O)Nc2cc(C)ccn2)cc1	–	–	–	–	–	–
O=C(Nc1ccncc1)C1COc2ccccc2O1 (stereo not drawn)	–	–	–	–	–	–
SMILES	H9c2 protect	Gli-Sufu block	GAA850 FXN act	GalR3 antag	COUP-TFII inh	SMARCA2 activ
Cc1ccc(C(=O)CC(=O)COc2ccc(Cl)cc2)cc1	72	–	–	–	–	–
CCCCn1c(N)c(N(CC(C)C)C(=O)C2CCN(S(=O)(=O)c3ccc(OCC)cc3)CC2)c(=O)[nH]c1=O	–	–	–	–	–	–
CCCN1CCN(C(=O)c2cc(COc3ccc(F)cc3F)on2)CC1	–	–	–	–	–	–
CSCCCNC(=S)N(C)CC(=O)Nc1ccc(C)cc1	–	–	–	–	–	–
C=C1CCCC2OC(CC3=CC4/C(C)=C/CC(C)CC(/C=C(\C)C(O)C5CC(O)C(O)C(CCC(O)/C=C/C(C)=C/CCC6=NCCC(C3)C64C)O5)OC(=O)CC3OC(C(O)C1)C(O)C3O)CC(O)C2O (stereo not drawn)	–	·	–	–	–	–
C[C@H]1CN([C@@H](C)CO)S(=O)(=O)c2ccc(Br)cc2O[C@H]1CN(C)C(=O)c1ccccc1F	·	·	·	–	–	–
O=C(Nc1nnc(-c2ccc3c(c2)CCCC3)o1)c1ccccc1	52	–	–	–	–	–
Nc1ccc2c(c1)[nH]c(=O)c1ccccc12	68	–	–	–	–	–
Cn1c(CSCc2ccc(Cl)cc2)nnc1SCC(=O)Nc1nccs1	–	–	–	–	–	–
CN(Cc1ccccc1)C(=O)c1cnc(Cc2c[nH]c3ccccc23)c(I)c1	–	·	–	–	–	–
O=C(N/N=C/c1ccccn1)c1ccncc1	–	–	–	–	–	–
O=C(O)c1c(-c2ccccc2)c2oc3ccccc3c2[nH]c1=O	–	–	–	–	–	–
Cc1noc2ncnc(Oc3ccc(F)cc3)c12	–	–	–	–	–	–
O=C(CNC(=O)c1ccccc1F)N/N=C/c1cc(Br)ccc1OC(=O)/C=C/c1ccco1	57	–	–	–	–	–
CCOc1ccccc1NC(=O)c1oc2ccccc2c1NC(=O)C1CCCO1 (stereo not drawn)	52	–	–	–	–	–
COc1ccccc1C(=O)Nc1nnc(SCC(=O)Nc2ccc3c(c2)oc2ccccc23)s1	–	–	–	–	–	13.2
Cc1ccc(Nc2nc(N)[nH]c(=O)c2N=O)cc1	52	–	–	–	–	–
O=C(CN1CC(c2ccccc2)CC1=O)N/N=C/c1cc(Br)ccc1O (stereo not drawn)	57.0	–	–	–	–	–
C=CCN=C1NN=C(c2cc(C)n(CC=C)c2C)CS1	–	71	–	–	77	–
Cc1ccccc1N=Cc1cc2c(cc1[N+](=O)[O-])OCO2	62	–	–	–	–	–
C/C(=N\Nc1ncc(Cl)cc1Cl)c1ccccn1	–	76	–	·	·	·
COc1cc(NS(=O)(=O)c2ccc(C)cc2)c2ncccc2c1	–	87.6	–	–	–	–
CCn1c2ccccc2c2nc3cc(OC)c(OC)cc3nc21	50.9	–	–	–	–	–
COC(=O)CCCC[C@@H]1O[C@H](CCc2ccccc2)CC2=C1C(=O)OC(C)(C)O2	·	·	·	–	–	–
CC1CN(C(=O)CCC(=O)NCc2ccccn2)c2ccccc2O1 (stereo not drawn)	–	–	–	·	–	–
COc1cc(/C=N/NC(=S)Nc2cccc(Cl)c2C)ccc1OCC(=O)N1CC(C)OC(C)C1 (stereo not drawn)	55.2	–	–	–	–	–
COc1ccc(NS(=O)(=O)c2cc(NC(=O)Cc3n[nH]c(=O)c4ccccc34)ccc2OC)cc1	70	–	–	–	–	–
